This is an account of results in the supplement of paper PMC11417369.

± gives the standard deviation of the averaged measurements. In all, about 25,000 sequences were measured (“ln(normalized median fluorescence intensity)”: median about 8.9, highest 2% from about 10 on). The list comes from a sample in which the highest values are over-represented; it also holds similar and randomly drawn sequences.

The experiment has as its system PfAP2-LT AP2 domain (GST-tagged). As to the kind of experiment: gcPBM binding intensity (ln(normalized median fluorescence intensity)); higher = stronger DNA binding. Put shortly:
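An Agilent 4 × 180k array carrying primer-extended double-stranded 36-bp intergenic genomic probes and negative controls received GST-tagged P. falciparum DNA-binding domains expressed in E. coli, about 25 μg on average, for 1 h. The binding buffer contained 1× PBS, 1% milk, 0.2 mg/ml BSA, 0.5% salmon testes DNA and 0.03% Triton X-100. Binding intensity is the top Masliner-normalised natural-log median intensity across replicate spots of either probe orientation, read after Alexa488 anti-GST antibody staining and a 488 nm scan.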
“AAACAAAAAAATTGAAATAAAATGAAGTAAATGAAC [TGCATGCA_negctrl_site129]”: the “gcPBM binding intensity (ln)” value came to 8.9 ± 0.66.
Take “CTGTTTAAAATATAAACACACATTGTTTGCTTTAGA [CACACA_site1301]”: the “gcPBM binding intensity (ln)” value was found to be 8.71 ± 0.4.
The same measure for “CAAAGGGAAATTAACACACACATATTTATATTTATA [CACACA_site7202]”: 9.2 ± 0.47; for “ATAAAGCCATACAATACACACATTTTACATGGCTGT [CACACA_site5756]”: 9.26 ± 0.42; for “AATAAAATATAATAATTAATATATATATATATATAA [GTGCAC_negctrl_site457]”: 8.65 ± 0.45.
In the case of “TATATATTAAAATAATCACACACATCAATTAATGGT [CACACA_site8331]” it was 9.09 ± 0.42.
The same measure for “TATATATTCATATGTTGTACATAAATACAAATAAGA [XGTACX_site5602]”: 8.69 ± 0.44; for “TTGAAAATACAAAATTGTACAAAGATTTAAATAAAA [XGTACX_site1182]”: 8.7 ± 0.49; for TATATATATATATATGTGCACATTTATTGCCTTTGC: 10.11 ± 0.071.
Consider TATATATATATATATGTGCGCATTACTTTAAGAATA, for which the “gcPBM binding intensity (ln)” value is 9.6 ± 0.25.
In the case of “TAAACAGACATATAAACACACATATAAACAGACATA [CACACA_site7214]” it was 9.31 ± 0.41.
In the case of “ATATATTAATATGTGTGTACTTAACCATTCATATGT [XGTACX_site7395]” it was 9.1 ± 0.4; in that of “TAAATAAGCACATACACACATACATACATACATAAA [CACACA_site4017]”, 9.44 ± 0.38; in that of “ATATATATTTAAAGATGTACATAATGAAATGGTTAT [XGTACX_site4706]”, 9.01 ± 0.47.
The same measure for “CATACATACGGACACACACACATATATATATATATA [CACACA_site5598]”: 10.3 ± 0.15; for “AGGCTATAATACCATACACACATTTATAAAATAACA [CACACA_site6990]”: 9.07 ± 0.42.
For “AAAATACACGCATACACACACACACCCACCCATATA [CACACA_site639]”, the “gcPBM binding intensity (ln)” value came out at 10.4 ± 0.14.
In the case of “CATACATACAGACACACACACATATTTATATTTATA [CACACA_site6172]” it was 9.9 ± 0.41.
In the case of “ATGTAGACTGAAACCACACACACATATATATATATA [CACACA_site606]” it was 10.2 ± 0.2; in that of “TATGAAATGCTCCAATCACACATGAATGTAATATAT [CACACA_site5458]”, 8.73 ± 0.35; in that of “AATACCCATATCTTCACACATACATAATAAATTATA [CACACA_site5367]”, 8.81 ± 0.36.
The same measure for “CACCCATACACATACAAACACACATTCTATATATAT [CACACA_site1600]”: 9.28 ± 0.46; for “CATACACCCATACATACACACATACATACACCCATA [CACACA_site5124]”: 9.56 ± 0.31; for “AAGGTATTTATAACTACACACTTATTTATAACCTAA [CACACA_site6194]”: 8.7 ± 0.43.
Turning to “ATAATACATACATACATACACACATATATATATATT [CACACA_site3576]”, the “gcPBM binding intensity (ln)” value turned out to be 9.29 ± 0.38.
The same measure for “AATATAAATAAACACACACACATATATATATATATT [CACACA_site2906]”: 9.79 ± 0.21.
In the case of “AAAAAAAAAAGACACACACACATAGACCTCCAATAG [CACACA_site7646]” it was 9.79 ± 0.25.
In the case of “CATACATATAAACACACACACACACCCACCCACAAA [CACACA_site8059]” it was 10.4.
Turning to “AATGAAATAAATAAGGGTACACATAAATATATATAT [XGTACX_site7006]”, the “gcPBM binding intensity (ln)” value is 9.04 ± 0.43.
The same measure for “CAAAAAAACAAACACACACACACACCCATATATATA [CACACA_site3653]”: 10.25 ± 0.085; for “TCCTGTTGAGAATGGCGTACATATAAATATTATATA [XGTACX_site1841]”: 8.55 ± 0.42; for “CCCACTAAAAAACACACACACACACCCATATATATA [CACACA_site6140]”: 10.31 ± 0.078.
In the case of “AGATTATAAAATTCTACACACATATATACCTATATA [CACACA_site5848]” it was 9.04 ± 0.42.
In the case of “AAAAATTATGGACACACACACATATATATATATATT [CACACA_site4717]” it was 9.8 ± 0.11; in that of “TATATATATATAGACACACACACACCCATATATATA [CACACA_site4117]”, 9.94 ± 0.23.
For the sequence “AAAAAAAAAATACATACACACACACCCACCCATATA [CACACA_site9187]”, the “gcPBM binding intensity (ln)” value stood at 10.18 ± 0.021.
As to “TATATATAATATTTTTCACACACCATTTCCTTAAAC [CACACA_site1341]”, the “gcPBM binding intensity (ln)” value turned out to be 9.04 ± 0.29.
In the case of “TTTATTTTATCATTTGCACACGCACGCCCACATAAA [CACACA_site353]”, the “gcPBM binding intensity (ln)” value stood at 9.39 ± 0.42.
In the case of “TAAAAGTAAAGACATGCATGCATTGGTATCTTTTAC [TGCATGCA_site665]” it was 8.95 ± 0.35; in that of “AACATACATAGACACACACACACACGCACACGCACA [CACACA_site6373]”, 10.35 ± 0.071.
The same measure for “GAACCTTTAAAATACACACCCAAATCCTTTGAAATA [CACACA_site3630]”: 8.88 ± 0.42; for “ATTCTACACCCACATACACACATATATATATATATA [CACACA_site3426]”: 10 ± 0.085.
In the case of “AAAGAAAAAAAAAACACACACACACCCATTCAATAT [CACACA_site38]” it was 10.29 ± 0.035.
Take “AGTATATAAAATACTGTATCGATGGGGGAGGGCGCA [CACACA_negctrl_site1612]”: the “gcPBM binding intensity (ln)” value amounted to 10 ± 0.44.
The same measure for “AAAAAAAAAAAAAACACACACACACGCATACACATA [CACACA_site7364]”: 10.2.
